Screening results (PubChem)
VDR inhibitor: inhibitors of human vitamin D receptor. VDR-SRC2-3 peptide fluorescence polarization, 2 h. P11473. hit rate 0.93% among 400,000. Potency, µM, without a hit: max response, negative = inhibition, hits mostly inhibitors. AID 504847
Target sequence (P11473 whole entry, looked up): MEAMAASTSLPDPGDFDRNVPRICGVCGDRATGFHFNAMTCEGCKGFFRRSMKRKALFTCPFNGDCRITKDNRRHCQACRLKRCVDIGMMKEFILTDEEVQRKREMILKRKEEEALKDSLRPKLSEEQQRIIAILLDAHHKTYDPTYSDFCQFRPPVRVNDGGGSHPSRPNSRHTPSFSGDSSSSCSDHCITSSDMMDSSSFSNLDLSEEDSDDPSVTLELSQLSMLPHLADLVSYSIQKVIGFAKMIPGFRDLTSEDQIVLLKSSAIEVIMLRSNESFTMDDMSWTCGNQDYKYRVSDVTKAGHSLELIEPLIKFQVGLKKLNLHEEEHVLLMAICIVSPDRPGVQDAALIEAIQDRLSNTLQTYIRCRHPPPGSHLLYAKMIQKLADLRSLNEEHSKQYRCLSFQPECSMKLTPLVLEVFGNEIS
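Reagent solutions, kept cold and dark, are dispensed first; compounds are then pinned in at 23 nl, plates briefly spun, and incubated 2 h at ambient temperature. Inhibition of VDR–SRC2-3 peptide binding is read by fluorescence polarization.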
PLK1 PBD block: inhibitors of human PLK1 polo-box domain binding; P53350; Plk1 PBD binding of FITC phosphopeptide, fluorescence polarization; Potency, µM, for inactives: max response, negative = inhibition, actives largely listed as inhibitors; hit rate 2.8% among 360,000; AID 720504; also: series mostly up to about 57 µM; nearly all actives have a fitted effect of over 65% in size
TDP1 cell CPT: growth inhibition of DT40 Tdp1-/-;hTDP1 cells with camptothecin (screen for TDP1 inhibitors); hit rate 12% among 420,000; chicken DT40 Tdp1-/-;hTDP1 cells + 20 nM CPT, ATP luminescence, 48 h; Potency, µM (series often up to 46.2 µM), for inactives: at the highest dose activity change, negative = growth inhibition, most hits filed as inhibitors; also: nearly all actives have a fitted effect of over 55% in size
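Chicken DT40 Tdp1-/- cells complemented with human TDP1, 400 cells/well, exposed to compounds plus 20 nM camptothecin for at least 48 h at 37 C; viability read as ATP content by CellTiter-Glo luminescence.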
DT40 TDP1 no CPT: qHTS for Inhibitors of human tyrosyl-DNA phosphodiesterase 1 (TDP1): qHTS in cells in absence of CPT; DT40 Tdp1-/- hTDP1 cells, no CPT, ATP luminescence, 48 h; Potency, µM (series often up to 46.2 µM), without a hit: top-dose activity change, negative = growth inhibition, usual class: inhibitors; hit rate 15% among 420,000; also: nearly all actives have a fitted effect of over 55% in size
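Stably hTDP1-transfected Tdp1-null chicken DT40 cells were treated with library compounds minus camptothecin and grown for at least 48 hr at 37 °C, after which cellular ATP was quantified by luminescence.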
GCN5L2 inh: GCN5L2 (KAT2A) acetyltransferase inhibition; Q92830; GCN5L2 HAT assay, ThioGlo1 CoA-SH fluorescence; Potency, µM (titrated, usually from 58.9 µM), without a hit: top-dose activity change, negative = inhibition, actives largely listed as inhibitors; hit rate 0.21% among 390,000
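Titration-based screen in which CoA formation is detected via maleimide probe ThioGlo1 (50uM) turning fluorescent on thiol reaction; substrates H3(1-25) 75uM and acetyl-CoA 70uM, GCN5L2 20nM, 20 min incubation at room temperature.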
TDP1 inh: TDP1 (human) enzyme inhibition; recombinant TDP1, AlphaScreen DNA substrate cleavage; Potency, µM (series often up to 130 µM), without a hit: top-dose activity change, negative = inhibition, actives largely listed as inhibitors; hit rate 0.28% among 350,000; also: nearly all actives have a fitted effect of over 40% in size
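Signal: AlphaScreen proximity between streptavidin donor and anti-FITC acceptor beads on intact substrate. Reaction: Tdp1 1 nM, substrate 15 nM final, 5 min RT after 15 min compound preincubation.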
Starred values were filed as active, the others as inactive; ? = inconclusive; · = no result given; [ ] = remark or other dose. This is a sample that favours compounds with a hit; in the whole collection about 18% have one here. Calls follow the shape of the dose curve; as a rule, active = well fitted curve in the direction sought with a large enough effect; inconclusive = small, poorly fitted or top-dose-only effect, or another doubt; inactive = no such curve, though single readings can be large; an effect the other way counts as inactive or inconclusive. % is scaled to controls: 0 for no effect and ±100 for the full control effect; potency is read from the fitted curve at half-maximal effect.

SMILES	VDR inhibitor	PLK1 PBD block	TDP1 cell CPT	DT40 TDP1 no CPT	GCN5L2 inh	TDP1 inh
COc1cc(-c2[nH]ncc2CN2CCN(c3cccc(C)n3)CC2)cc(OC)c1OC	-2.3%	-1.9%	?	?	0.2%	1.2%
C/C(=N\NC(=O)c1ccc(Cl)c(Cl)c1)c1ccccn1	4.3%	-15.8%	0.411µM*	0.517µM*	-12.1%	·
CC(=O)n1c2ccccc2c2ccccc21	6.2%	-3.5%	14.3%	-19.8%	-1.5%	-10.5%
Cc1ccc(S(=O)(=O)Nc2ccc3cc([N+](=O)[O-])ccc3c2[N+](=O)[O-])cc1	20.4%	23.8µM*	?	23.1µM*	·	·
CC(C)(C)c1ccccc1OCCOCCN1CCCCCC1	2.1%	-12.7%	?	14.6µM*	-5.0%	0.0%
Oc1ccc(C[C@H]2CNC(=S)N2CC2CCCN2C[C@H](Cc2ccc(O)cc2)N2C[C@H](Cc3ccccc3)N(CC3CCCCC3)C2=S)cc1 (some centres not stated)	-7.1%	-3.6%	16.4µM*	16.4µM*	·	·
CCc1ccc(NC(=O)C(Cc2ccccc2)NS(=O)(=O)c2ccc3c(c2)CCN3C(C)=O)cc1 (configuration not stated)	-27.0%	·	?	?	-7.4%	-7.0%
CN(C)CCCNC(=S)N1CCn2c(nc3ccccc32)C1	-9.9%	-13.2%	0.0%	-6.1%	0.5%	2.3%
O=C(c1cn(-c2ccccc2)nc1-c1cccs1)N1CCOCC1	-1.2%	-8.5%	-12.1%	-15.5%	-9.5%	3.8%
COc1ccc(-c2cn3nc(N4CCCC(C(=O)NCc5ccc(Cl)cc5)C4)sc3n2)cc1 (configuration not stated)	18.0%	·	9.2µM*	8.2µM*	-3.9%	3.8%
O=C(O)c1cccc(NC(=S)NC(NC(=O)c2ccccc2[N+](=O)[O-])C(Cl)(Cl)Cl)c1 (configuration not stated)	-24.5%	-7.7%	-3.3%	23.8%	-3.5%	-2.6%
CC1CCN(C(=O)CSc2nc(C(C)C)nc3c2c(=O)n(C)c(=O)n3C)CC1	-6.5%	-2.5%	16.4µM*	18.4µM*	-10.6%	5.5%
CCCCN(CC)CCNC(=O)C1CCCN(c2ncnc3onc(C)c23)C1 (configuration not stated)	4.3%	·	-26.2%	-15.6%	1.0%	1.1%
COc1ccccc1N1CCN(S(=O)(=O)CCNC(=O)COc2ccc(C(C)C)cc2)CC1	18.5%	·	?	16.4µM*	-11.8%	8.9%
CCOc1ccccc1Nc1nc(N2CCCC2)nc(N2CCOCC2)n1	-5.7%	·	·	·	·	·
COc1ccccc1-n1nnnc1SC(C)C(=O)NC1CCCC1 (configuration not stated)	-15.6%	-13.8%	-2.1%	-9.3%	0.8%	0.8%
COc1ccc(NC(=O)CN2C(=O)C3CC=CCC3C2=O)cc1Cl (configuration not stated)	·	2.1%	3.9%	7.4%	·	·
COc1ccc(NS(=O)(=O)c2ccc(-n3nnc4ccccc43)c([N+](=O)[O-])c2)cc1	8.9%	-5.5%	-26.2%	?	-0.9%	7.0%
FC(F)(F)c1nc(N2CCCC2)ncc1-c1nnnn1-c1ccc(Cl)cc1	-0.4%	-4.4%	20.6µM*	18.4µM*	-11.9%	1.8%
CC(C)S(=O)(=O)c1cnc(N2CCOCC2)nc1N	2.3%	-10.0%	4.9%	-7.7%	-1.3%	5.5%
COc1ccc(N/C(C)=C/C(=S)Nc2ccccc2)cc1	-6.6%	-12.7%	10.3µM*	?	18.0%	2.7%
Oc1ccc(Cl)cc1-c1cc(-c2ccco2)[nH]n1	-13.8%	5.32µM*	9.2µM*	18.4µM*	2.3%	5.2%
O=S1(=O)C[C@H](N2CC[C@@H](O)C2)[C@@H](COCc2ccccc2)N1	·	-10.3%	4.3%	12.6%	·	·
CN(N)c1nc(-c2ccccc2)cc(-c2ccccc2)n1	-14.6%	-1.3%	?	?	-8.6%	·
O=C1CCC[C@H]2OC12[C@@H](O)CCc1ccccc1 (some centres not stated)	·	·	·	·	·	5.8%[21 µM]
SMILES	VDR inhibitor	PLK1 PBD block	TDP1 cell CPT	DT40 TDP1 no CPT	GCN5L2 inh	TDP1 inh
Cc1c(C)n(Cc2ccccc2)c2ccc(C(=O)NC(C)c3ccccc3)cc12 (configuration not stated)	10.0%	·	16.4µM*	16.4µM*	-20.8%	7.9%
O=C1c2ccccc2C(=O)N1c1cccc(O)c1	-1.4%	·	-1.4%	2.0%	·	0.8%
CC(=O)NCCCC[C@H](NC(=O)OC(C)(C)C)C(=O)Nc1ccc2c(C(F)(F)F)cc(=O)oc2c1	-1.2%	·	·	·	?	1.0%
COC(=O)c1cccc(C23CC4(C2)[C@H](CN(Cc2ccc(-c5ccccc5)cc2)[C@@H]4c2ccccc2)C3c2ccccc2)c1 (some centres not stated)	-10.9%	-2.8%	-15.4%	?	-7.5%	9.9%
NC(=O)CC(NC(=S)NCc1ccccc1)C(=O)O (configuration not stated)	-5.9%	21.2µM*	-13.8%	6.9%	82.6%	4.7%
CC(C)S(=O)(=O)c1cnc(-c2cccnc2)nc1N	10.6%	-8.5%	13.8%	-7.1%	-3.8%	2.7%
CCNc1ccc(-c2nc(-c3ccncc3)no2)cc1[N+](=O)[O-]	8.5%	·	?	-13.7%	-0.2%	5.7%
COCCN(C(=O)CSc1nc2ccccc2s1)c1c(N)n(Cc2ccccc2)c(=O)[nH]c1=O	79.4µM*	?	-13.1%	-11.8%	·	·
CCOc1ccccc1N1CC(C(=O)NNC(=O)c2cc(OC)c(OC)c(OC)c2)CC1=O (configuration not stated)	8.4%	9.1%	7.0%	3.66µM*	-5.9%	-3.0%
Cc1ccc(C)c(S(=O)(=O)N2CCN(C(=O)c3ccnn3C)CC2)c1	-14.7%	-1.6%	4.0%	-2.4%	0.8%	5.1%
CC(C)(C)OC(=O)NCCCC[C@H](NC(=O)c1nc[nH]c1C(=O)NCc1ccccc1)C(=O)OC(C)(C)C	-15.6%	0.3%	?	?	-11.7%	9.0%
CC1=C(C(=O)OCC2CCCCC2)C(c2ccc(Cl)cc2)CC(=O)N1 (configuration not stated)	-15.9%	·	?	?	-9.1%	-4.3%[12.3 µM]
O=c1[nH]nc(-c2ccc([N+](=O)[O-])o2)c(=O)[nH]1	-16.4%	-13.0%	0.9%	-7.8%	·	·
Cc1c(C(=O)N/N=C/c2ccccc2)[nH]c2ccc(Cl)cc12	-5.0%	4.9%	9.2µM*	6.51µM*	20.8%	5.4%
CCOC(=O)CCCn1nc(C)n2c(cc3sccc32)c1=O	-11.1%	-7.6%	-13.2%	?	-1.6%	3.9%[56.1 µM]
CC(=O)n1cc(N(C(=O)CCl)c2ccccc2)c2ccccc21	?	-10.5%	0.651µM*	0.581µM*	0.2%	·
